Screening results as filed in PubChem.
Only some compounds are listed: those with a hit (about 8% of all), similar ones and a draw of the others.
MARV entry inh: blocks Marburg virus binding to or entry into cells; 300,000 tested, 1.8% active; Marburg virus pseudotyped entry inhibition, cell reporter; Potency, µM (titrated, usually from 37.8 µM), for inactives: at the top dose activity change, negative = inhibition, most hits filed as inhibitors; calls by dose curve; tested in HEK293 cells; also: potency is read from the fitted curve at half-maximal effect; % is scaled to controls: 0 for no effect and ±100 for the full control effect
FMDV antiviral: foot and mouth disease virus antiviral activity; FMDV antiviral cell-based qHTS; Potency, µM (top dose mostly 57.9 µM), inactives show at the highest dose activity change, negative = inhibition, hits mostly inhibitors; 410,000 tested, 1.2% active; AID 1159524; calls by dose curve; tested in HEK293T cells; also: read-out not given here; potency is read from the fitted curve at half-maximal effect; % is scaled to controls: 0 for no effect and ±100 for the full control effect; nearly all actives have a fitted effect of over 45% in size
HCV inh: inhibitors of hepatitis C virus infection. Huh7.5.1 HCVcc-Cre infection, luciferase reporter, 44 h. Potency, µM (series often up to 41.8 µM), without a hit: top-dose activity change, negative = inhibition, most hits filed as inhibitors. 340,000 tested, 3.4% active; active = well fitted inhibition curve with a large enough effect; inconclusive = small, poorly fitted or top-dose-only effect, or another doubt; inactive = no such curve, though single readings can be large or run the other way; also: potency is read from the fitted curve at half-maximal effect; % is scaled to controls: 0 for no effect and ±100 for the full control effect
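Compounds are dispensed onto cells plated 4 h earlier at 1,000 per well, with HCVcc-Cre virus (about 0.5 moi) added next. Following 44 h of culture, luminescent signal is measured for 15 sec after 15 min with substrate at room temperature.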
LASV entry inh: Lassa virus entry inhibition; Potency, µM (top dose mostly 37.9 µM), without a hit: at the top dose activity change, negative = inhibition, actives largely listed as inhibitors; 300,000 tested, 1.2% active; Lassa virus pseudotype entry inhibition, cell reporter; calls by dose curve; tested in HEK293 cells; also: potency is read from the fitted curve at half-maximal effect; % is scaled to controls: 0 for no effect and ±100 for the full control effect; nearly all actives have a fitted effect of over 50% in size
HCMV inh: blocks human cytomegalovirus replication. HFF cells, HCMV-luciferase reporter, 72 h; hits give low values. activity change, negative = inhibition, % at 57.5 µM. 410,000 tested, 4.5% active. AID 1259415; in the data active = activity change below about -60%; inconclusive = no clear call, values can overlap the other calls; inactive = above about -39%; also: % is scaled to controls: 0 for no effect and ±100 for the full control effect
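Steps: HFFs plated, 16 h 37C; compounds added; HCMV-luciferase added to MOI 1 PFU/cell; 72 h 37C; OneGlo reagent, 5 min room temperature; luminescence read, normalized to controls.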
SARS PLP yeast: blocks SARS-CoV papain-like protease in a yeast assay | S. cerevisiae expressing SARS-CoV PLpro, growth rescue | Potency, µM (doses to about 32.9 µM), without a hit: top-dose activity, positive = growth rescue, actives largely listed as activators | 330,000 tested, 0.19% active | AID 485353; calls by dose curve; also: potency is read from the fitted curve at half-maximal effect; 0% is about no effect; nearly all actives have a fitted effect of over 55% in size
Starred values were filed as active, the others as inactive; ? = inconclusive; / = no result given; [ ] = remark or other dose.

SMILES	MARV entry inh	FMDV antiviral	HCV inh	LASV entry inh	HCMV inh	SARS PLP yeast
CCOc1ccc(C(=O)Nc2ccc(C(=O)OCc3cc(=O)n4nc(CC)sc4n3)cc2)cc1	/	-2.5%	/	3.7%[46.1 µM]	-0.8	/
CN(Cc1ccccc1)C(=O)C1CCCN(Cc2ccc(Cl)cc2)C1 (stereo not given)	?	?	1.41µM*	?	-34.7	-5.8%
CCN(CC)S(=O)(=O)c1ccc(NN=C(C#N)C#N)cc1	?	10µM*	?	?	?	-26.5%
CC(C)(C)OC(=O)N1CCC(c2c(C(=O)Nc3ccc4c(c3)OCCO4)cnn2-c2ccccc2)CC1	/	-29.5%	/	5.8%[46.1 µM]	0.0	/
Cc1cnc(-n2ncc(C(=O)N(C)C3CCOC3)c2-c2cccs2)nc1-c1ccc(F)cc1 (stereo not given)	/	36.3%	/	/	/	/
Cn1c(=O)c2[nH]c(COc3ccc(C(C)(C)C)cc3)nc2n(C)c1=O	/	20µM*	11.2µM*	/	/	1.3%
CC(C)C(=O)Nc1ncc(Cc2cccc(Cl)c2)s1	?	-20.3%	-8.7%	-35.4%	-68.6*	11.7%
CC(C)C[C@H]1CN=C(Nc2ccccc2)N1CCCC1CCCC1	/	?	?	/	-70.0*	-7.0%
O=C1NC(Cc2ccc(O)cc2)c2nc3cc(Cl)ccc3c(=O)n2-c2cc3ccccc3cc21 (stereo not given)	/	?	/	/	-99.9*	/
Fc1ccccc1COc1ccc(Br)cc1CNCc1cccnc1	?	?	?	?	-3.6	-1.4%
CCNc1ncc2nc(-c3ccc(OC)cc3)c(=O)n(CCOC)c2n1	/	-10.7%	/	/	/	/
O=C(N/N=C\c1ccc(Cl)s1)C1COc2ccccc2O1 (stereo not given)	/	0.0%	-28.4%	/	-30.9	-9.3%
N/C(=N\O)c1cn(Cc2ccccc2Cl)c2ccccc12	?	?	-19.4%	-16.2%	-70.7*	2.3%
Cc1ccc(Cc2cnc(NC(=O)c3ccco3)s2)cc1	?	/	?	?	0.5	-17.8%
CCN(C)C(=O)c1coc(N2CCN(Cc3cccc(F)c3)C2=O)n1	/	/	/	/	-10.8	/
Nc1c(N(Cc2ccco2)C(=O)c2ccc(Cl)cc2)c(=O)[nH]c(=O)n1Cc1ccccc1	-6.5%	-3.1%	31.2%	-1.8%	-70.8*	1.3%
Cc1cccc(-n2c(C)nc3cc(C(=O)NCC4CCCO4)ccc32)c1 (stereo not given)	/	15.7%	7.2%	/	-64.3*	2.1%
COC(=O)[C@]1(Cc2ccccc2)N[C@H](CN(C)C(=O)Nc2ccc(C(F)(F)F)cc2)[C@@H]2C(=O)N(Cc3ccccc3)C(=O)[C@@H]21	/	0.0%	12.6µM*	/	-11.4	-2.4%
COc1cc2c(cc1OC)-c1c(OC)c(OC)cc3ccnc(c13)C2=O	?	?	?	?	-95.0*	-3.2%
Cc1cccc(N2CCN(C(=O)C3CCN(S(=O)(=O)c4cn(C)cn4)CC3)CC2)c1C	/	-17.6%	/	-9.4%[46.1 µM]	?	/
Cc1nn(C(C)C)c(C)c1CN1CCCC(C(=O)c2cccc(OC(C)C)c2)C1 (stereo not given)	12.6µM*	?	?	?	-31.8	-1.7%
CC1CCc2[nH]c3ccc(C(=O)N(C)CC(=O)Nc4ccccc4Cl)cc3c2C1 (stereo not given)	-26.2%	-0.7%	?	-27.2%	-8.3	-5.5%
Cc1ccc(C2=NN(CC(=O)NCCCN(CC(C)C)CC(C)C)C(=O)CC2)cc1	/	-5.0%	/	4.0%[46.1 µM]	-10.8	/
CCC(C)C(NC(=O)CCCNC(=O)CCC(=O)OC1O[C@H]2OC3(C)CC[C@H]4[C@H](C)CCC(C1C)C24OO3)C(=O)O (stereo not given in full)	/	/	/	/	-19.0	-6.7%
CCOC(=O)c1c(C)[nH]c(C)c1S(=O)(=O)N1CCCC(C(=O)N2CCN(c3ccc(Cl)cc3)CC2)C1 (stereo not given)	/	-7.8%	/	-6.6%[46.1 µM]	-23.3	/
COc1ccc(CNC(=O)CN2N=C(c3ccccc3)CCC2=O)c(OC)c1	/	-2.6%	/	27.2%[46.1 µM]	-10.3	/
Nc1c(N(Cc2ccccc2)C(=O)COc2ccc([N+](=O)[O-])cc2)c(=O)[nH]c(=O)n1Cc1ccccc1	/	-17.0%	?	/	-97.4*	/
